{
  "source": "paper PMC4336329",
  "about": "(PLoS ONE, 2015)",
  "note": "The campaign covered roughly 310,000 compounds. About 14,000 (4.5%) showed an effect of 50% or more. Effects have a minus sign here. Only a selection was taken, and strong results are over-represented in it overall.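 Further: peak tail current of the secondary pulse compared with the same well before compound.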",
  "data": [
    {"target": "human ether-à-go-go-related gene (hERG) potassium channel (human, UniProt Q12809)", "sequence (Q12809 whole entry, looked up)": "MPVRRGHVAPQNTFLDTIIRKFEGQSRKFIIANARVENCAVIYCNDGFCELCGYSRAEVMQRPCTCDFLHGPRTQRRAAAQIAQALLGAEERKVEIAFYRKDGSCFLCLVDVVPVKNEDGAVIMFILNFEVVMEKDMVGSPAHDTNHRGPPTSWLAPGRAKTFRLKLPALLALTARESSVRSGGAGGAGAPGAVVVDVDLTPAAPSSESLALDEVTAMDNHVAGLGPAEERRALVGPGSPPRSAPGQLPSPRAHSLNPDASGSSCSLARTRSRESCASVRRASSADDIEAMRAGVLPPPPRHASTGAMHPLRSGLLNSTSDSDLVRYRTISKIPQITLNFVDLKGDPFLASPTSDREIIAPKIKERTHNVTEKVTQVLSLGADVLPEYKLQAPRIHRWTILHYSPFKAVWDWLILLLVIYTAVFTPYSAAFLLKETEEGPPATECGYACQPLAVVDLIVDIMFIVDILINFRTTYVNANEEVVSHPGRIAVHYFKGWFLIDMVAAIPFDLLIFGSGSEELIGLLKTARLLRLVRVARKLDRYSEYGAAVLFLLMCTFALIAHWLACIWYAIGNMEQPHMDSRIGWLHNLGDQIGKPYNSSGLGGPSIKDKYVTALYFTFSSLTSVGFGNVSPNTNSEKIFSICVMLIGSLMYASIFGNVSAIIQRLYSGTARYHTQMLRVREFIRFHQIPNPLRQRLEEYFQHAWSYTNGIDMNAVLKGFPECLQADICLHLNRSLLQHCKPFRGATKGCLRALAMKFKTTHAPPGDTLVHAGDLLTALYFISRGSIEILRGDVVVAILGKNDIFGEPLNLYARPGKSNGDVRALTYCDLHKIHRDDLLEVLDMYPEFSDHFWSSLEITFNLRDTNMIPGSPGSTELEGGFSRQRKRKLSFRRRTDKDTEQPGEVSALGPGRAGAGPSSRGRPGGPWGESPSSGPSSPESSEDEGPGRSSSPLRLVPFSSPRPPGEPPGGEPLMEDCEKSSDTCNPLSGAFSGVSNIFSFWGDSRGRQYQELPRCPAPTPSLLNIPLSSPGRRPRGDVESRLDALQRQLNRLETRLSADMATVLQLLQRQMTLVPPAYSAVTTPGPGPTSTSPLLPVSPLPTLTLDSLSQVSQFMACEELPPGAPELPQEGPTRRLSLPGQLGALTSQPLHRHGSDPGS", "test": "primary screen, population patch clamp on CHO cells stably expressing hERG; higher = less effect of the substance", "units": {"hERG current change (%, negative = inhibition) at 10uM": "%"}, "values": [
      {"smiles": "COc1cccc(CC2(CO)CCN(Cc3cnc(-c4cccc(C)c4)nc3)CC2)c1", "hERG current change (%, negative = inhibition) at 10uM": -19.9},
      {"smiles": "Cc1cccc(N2CCN(C(=O)c3ccc(CNc4c(N5CCC(C)CC5)c(=O)c4=O)cc3)CC2C)c1", "note": "(stereo not shown)", "hERG current change (%, negative = inhibition) at 10uM": -10.4},
      {"smiles": "Cc1nc(Nc2ccc(Cl)cc2)c2oc3ccccc3c2n1", "hERG current change (%, negative = inhibition) at 10uM": 3.95},
      {"smiles": "CCN(Cc1nc(-c2ccc(Cl)cc2)no1)CC1CCCO1", "note": "(stereo not shown)", "hERG current change (%, negative = inhibition) at 10uM": -62.9},
      {"smiles": "COc1ccccc1C(CNC(=O)c1cccc(S(=O)(=O)Nc2ccc(C)cc2)c1)N(C)C", "note": "(stereo not shown)", "hERG current change (%, negative = inhibition) at 10uM": -8.39},
      {"smiles": "CCOc1ccc(C2(C#N)CC[N+](C)(C)CC2)cc1.[Br-]", "hERG current change (%, negative = inhibition) at 10uM": 2.83},
      {"smiles": "COc1ccc(CN(C)CC2CCCN(CCc3ccccc3C)C2)cc1O", "note": "(stereo not shown)", "hERG current change (%, negative = inhibition) at 10uM": -53.8},
      {"smiles": "COc1ccc(/C=N/N2CCOCC2)cc1Cn1nc(C)c([N+](=O)[O-])c1C", "hERG current change (%, negative = inhibition) at 10uM": -10.8},
      {"smiles": "Cc1ccc(-n2cnnn2)cc1Cl", "hERG current change (%, negative = inhibition) at 10uM": -18.8},
      {"smiles": "O=C1CCN(C(=O)Nc2cccc(Cl)c2)N1", "hERG current change (%, negative = inhibition) at 10uM": 14.1},
      {"smiles": "CC(=O)N1CCN(c2ccccc2NC(=O)c2ccc3ccccc3c2)CC1", "hERG current change (%, negative = inhibition) at 10uM": -61.9},
      {"smiles": "COc1ccc(C(CNC(=O)c2cccc(NS(=O)(=O)c3ccc(C)c(F)c3)c2)N2CCCC2)cc1", "note": "(stereo not shown)", "hERG current change (%, negative = inhibition) at 10uM": -64},
      {"smiles": "CC[C@H](C)[C@@H](NC(=O)O[C@@H]1C(=O)c2cc(OC)ccc2O[C@H]1c1ccc(OC)c(Br)c1)C(=O)OC", "hERG current change (%, negative = inhibition) at 10uM": -1.62},
      {"smiles": "CCN(CCN1CCCC1)C(=O)c1cc(COc2ccccc2SC)on1", "hERG current change (%, negative = inhibition) at 10uM": -32.1},
      {"smiles": "O=C1CC(c2ccco2)CC(O)=C1C=NCCO", "note": "(stereo not shown)", "hERG current change (%, negative = inhibition) at 10uM": 7.61},
      {"smiles": "N#CCSc1nc2ccccc2c(=O)n1CCCC(=O)NCC1CCCO1", "note": "(stereo not shown)", "hERG current change (%, negative = inhibition) at 10uM": -12.4},
      {"smiles": "S=C(Cc1ccc(-c2ccccc2)cc1)N1CCOCC1", "hERG current change (%, negative = inhibition) at 10uM": -11.9},
      {"smiles": "CCC(=O)c1ccc(OCC(=O)OCC(=O)N2CCc3ccccc3C2)cc1", "hERG current change (%, negative = inhibition) at 10uM": -24.8},
      {"smiles": "CC(O)c1nc2cc([N+](=O)[O-])ccc2n1Cc1ccccc1", "note": "(stereo not shown)", "hERG current change (%, negative = inhibition) at 10uM": 1.79},
      {"smiles": "CC(NC(=O)CNC(=O)c1ccccc1F)c1ccc(-n2ccnc2)cc1", "note": "(stereo not shown)", "hERG current change (%, negative = inhibition) at 10uM": -64},
      {"smiles": "COCc1c(C(=O)N2CCN(S(=O)(=O)c3ccccc3Cl)CC2)oc2ccccc12", "hERG current change (%, negative = inhibition) at 10uM": -13.9},
      {"smiles": "CSc1cccc(NC(=S)NCCCN2CCN(c3ccc(F)cc3)CC2)c1", "hERG current change (%, negative = inhibition) at 10uM": -66.7},
      {"smiles": "O=c1[nH]nc(Cc2ccc3ccccc3n2)c2ccccc12", "hERG current change (%, negative = inhibition) at 10uM": 1.36},
      {"smiles": "Cc1ccc(Nc2c(-c3ccccn3)nc3cccc(C)n23)cc1", "hERG current change (%, negative = inhibition) at 10uM": 10.1},
      {"smiles": "O=c1cc(-c2ccc(O)cc2)oc2ccccc12", "hERG current change (%, negative = inhibition) at 10uM": 16.1},
      {"smiles": "CN1C(C(=O)NCc2cccc(C(F)(F)F)c2)CC2Cn3c(nc4ccccc43)C21", "note": "(stereo not shown)", "hERG current change (%, negative = inhibition) at 10uM": -47.4},
      {"smiles": "COc1ccccc1C(=O)NCCC(=O)NC(C)c1ccc(-n2ccnc2)cc1", "note": "(stereo not shown)", "hERG current change (%, negative = inhibition) at 10uM": -17.1},
      {"smiles": "O=C(COC(=O)c1ccccc1C(=O)N1CCN(c2ccccc2)CC1)Nc1ccc(F)cc1", "hERG current change (%, negative = inhibition) at 10uM": -21.6},
      {"smiles": "FC(F)(F)c1ccc(C2[C@H]3CN(CC4CCCCC4)[C@H](c4ccccc4)C34CC2(c2cccnc2)C4)cc1", "note": "(stereo partly shown)", "hERG current change (%, negative = inhibition) at 10uM": 0.391},
      {"smiles": "COc1ccc(Cl)cc1NS(=O)(=O)c1cccc(C(=O)NCC(c2ccco2)N(C)C)c1", "note": "(stereo not shown)", "hERG current change (%, negative = inhibition) at 10uM": -2.01},
      {"smiles": "COc1ccc(C2=NN(C(=O)CCC(=O)O)C(c3ccc([N+](=O)[O-])cc3)C2)cc1", "note": "(stereo not shown)", "hERG current change (%, negative = inhibition) at 10uM": 10.2},
      {"smiles": "Cn1cc(Br)c(C(=O)NC2CCCCCC2)n1", "hERG current change (%, negative = inhibition) at 10uM": 2.74},
      {"smiles": "COc1ccccc1C(=O)C1CCCN(C(=O)c2ccccc2Cl)C1", "note": "(stereo not shown)", "hERG current change (%, negative = inhibition) at 10uM": 10.4},
      {"smiles": "O=C(O)c1ccc(Br)c(S(=O)(=O)N2CCCC2)c1", "hERG current change (%, negative = inhibition) at 10uM": 9.91},
      {"smiles": "Cc1cc(C)nc(N2CCN(c3nnnn3-c3ccccc3)CC2)n1", "hERG current change (%, negative = inhibition) at 10uM": 9.05},
      {"smiles": "COc1cccc(CN(C)CC(O)COc2cc(Cl)ccc2Cl)c1.O=C(O)C(=O)O", "note": "(stereo not shown)", "hERG current change (%, negative = inhibition) at 10uM": -42},
      {"smiles": "CN(C)CCNC(=O)CCn1nc(-c2ccc(Cl)cc2)ccc1=O", "hERG current change (%, negative = inhibition) at 10uM": -15.4},
      {"smiles": "COc1cnc(-c2ccccn2)nc1N(C)c1ccccc1", "hERG current change (%, negative = inhibition) at 10uM": 14.2},
      {"smiles": "Cc1oc2ccccc2c1CNC(=O)N(C)C", "hERG current change (%, negative = inhibition) at 10uM": 14.2},
      {"smiles": "CC(C)[C@H](NC(=O)N1CCC(Cc2ccccc2)CC1)C(=O)O", "hERG current change (%, negative = inhibition) at 10uM": 6.12},
      {"smiles": "COc1ccc(N(CC(O)Cn2c(C)nc3ccccc32)S(=O)(=O)c2ccccc2)cc1", "note": "(stereo not shown)", "hERG current change (%, negative = inhibition) at 10uM": 4.8},
      {"smiles": "Cc1ccc(S(=O)(=O)N(CC(=O)Nc2cccnc2)c2ccc(Br)cc2)cc1", "hERG current change (%, negative = inhibition) at 10uM": -50.3},
      {"smiles": "Cc1c(Cl)cccc1NC(=S)N1CCN(Cc2ccccc2)CC1", "hERG current change (%, negative = inhibition) at 10uM": -3.12}
    ]}
  ]
}
